Where two headings read alike, the source gives them in different places.
What was measured:
TAOK2 = conditions: concentration: 1 μM, replicates: in singlicate; n = 1
TAOK3 = conditions: concentration: 1 μM, replicates: in singlicate; n = 1
TBK1 = conditions: concentration: 1 μM, replicates: in singlicate; n = 1
TEC = conditions: concentration: 1 μM, replicates: in singlicate; n = 1
TESK1 = conditions: concentration: 1 μM, replicates: in singlicate; n = 1
TGFBR1 = conditions: n = 1
TGFBR2 = conditions: concentration: 1 μM, replicates: in singlicate; n = 1
TIE1 = conditions: concentration: 1 μM, replicates: in singlicate; n = 1
TIE2 = tested on: T1, TIE2; conditions: concentration: 1 μM, replicates: in singlicate; n = 1
T1 construct: gene TEK

TLK1 = conditions: concentration: 1 μM, replicates: in singlicate; n = 1
[1] = concentration: 1 μM, replicates: in singlicate
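Further: KINOMEscan kinase panel screen.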

Row | SMILES | %Inh (TAOK2) | %Inh (TAOK3) | %Inh (TBK1) | %Inh (TEC) | %Inh (TESK1) | %Inh (TGFBR1; [1]) | %Inh (TGFBR2) | %Inh (TIE1) | %Inh (TIE2) | %Inh (TLK1) | %Inh (TGFBR1; 1 µM)
1 | NS(=O)(=O)CCc1cccc(Nc2nccc(-c3c(-c4cccc(NC(=O)c5c(F)cccc5F)c4)nn4ccccc34)n2)c1 [GSK336735] | 32% | 88% | 15% | 95.6% | 50% | 3% | 20% | 96.8% | 91.1% | 8% | 
2 | CCn1cnc2c(N)ncnc21 [GW345098] | 4% | 0% | 39% | 11% | 4% | 0% | 12% | 6% | 2% | 22% | 
3 | O=C(NCCNc1ccnc(Nc2ccc(F)cc2)n1)c1cc2ccccc2s1 [GSK1379874] | 0% | 0% | 17% | 8% | 97.2% | 7% | 0% | 0% | 0% | 0% | 
4 | O=C(NCCCN1CCOCC1)c1cccc(Nc2nccc(Nc3ccc(Oc4ccccc4)cc3)n2)c1 [GW663929] | 0% | 0% | 26% | 70% | 0% | 0% | 7% | 11% | 0% | 18% | 
5 | CC(C)Oc1ccc2c(-c3ccnc(Nc4ccc(N5CCN(C)CC5)cc4)n3)cnn2n1 [GW696155] | 79% | 70% | 97.9% | 0% | 12% | 29% | 35% | 80% | 0% | 95.3% | 
6 | Cc1nnc(-c2ccc(C)c(-c3ccc(C(=O)Nc4ccc(NS(C)(=O)=O)cc4)cc3)c2)o1 [GW702865] | 0% | 0% | 10% | 0% | 11% | 0% | 0% | 0% | 0% | 0% | 
7 | Cc1cccc(-c2nc(Nc3ccc4ncsc4c3)c3ccccc3n2)n1 [GW867588] | 0% | 6% | 0% | 0% | 0% |  | 0% | 0% | 0% | 0% | 55%
8 | COC(=O)Nc1nc2cc(Oc3ccc(NC(=O)Nc4cc(F)ccc4F)cc3)ccc2[nH]1.Cl [GW701424] | 0% | 0% | 9% | 0% | 73% | 27% | 0% | 93.2% | 73% | 0% | 
9 | COc1cc2c(cc1OC[C@@H](O)CO)ncc1c3ccc(C#N)cc3[nH]c21 | 0% | 0% | 68% | 0% | 0% | 23% | 0% | 0% | 0% | 11% | 
10 | CN1c2ccc(NCc3ccc(F)cc3)cc2-c2c(cnn2C)S1(=O)=O | 26% | 0% | 0% | 0% | 14% | 2% | 16% | 8% | 0% | 13% | 
11 | COc1ccc(S(=O)(=O)NC2CCN(c3cc(C)nc(Nc4cccc(C#N)c4)n3)CC2)cc1.O=C(O)C(F)(F)F [GSK1653539] | 0% | 0% | 11% | 10% | 5% | 0% | 0% | 0% | 0% | 8% | 
12 | CN1c2ccc(CNc3ccc(F)cc3)cc2-c2c(cnn2C)S1(=O)=O | 23% | 0% | 0% | 0% | 0% | 0% | 0% | 0% | 0% | 16% | 
13 | COc1ccc(Nc2ncc(C#N)c(Nc3ccccc3C(N)=O)n2)cc1N1CCN(C)CC1.Cl [GSK1558669] | 51% | 91.3% | 99.5% | 93.5% | 67% | 46% | 27% | 98.5% | 97.2% | 96.2% | 
14 | Cc1ccc(C(=O)NCC(N)=O)cc1-n1c(C)cc(OCc2ccc(F)cc2F)c(Br)c1=O | 7% | 0% | 36% | 13% | 31% | 36% | 26% | 0% | 0% | 0% | 
15 | CCCCCc1nc2c(N)ncnc2n1CCCCC [SKF-97255] | 18% | 0% | 42% | 6% | 14% | 3% | 11% | 0% | 19% | 0% | 
16 | CSc1ccc(-c2cc3ncnc(SCC(=O)O)c3s2)cc1 | 0% | 0% | 0% | 0% | 0% | 0% | 12% | 0% | 0% | 2% | 
